Our source for the Potency and activity change, positive = activation values is PubChem BioAssay (NCATS).

A number with no mark means an inactive call. Inconclusive results are not listed. Calls of active or inactive are those of the source. The call rests on the fitted dose curve; in most records, active means well fitted curve in the direction sought with a large enough effect; inconclusive means small, poorly fitted or top-dose-only effect, or another doubt; inactive means no such curve, though single readings can be large; an effect the other way counts as inactive or inconclusive.

For assay [1], the target named is Cytochrome P450 3A4 (Homo sapiens) (UniProt P08684). Kind of assay: qHTS Assay for Inhibitors and Substrates of Cytochrome P450 3A4 (AID 884). Further: potency means the concentration at half of the fitted maximal effect; nearly all actives have a fitted effect of over 50% in size. In short, it runs like this: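 20 nM human CYP3A4 with 25 uM Luciferin-PPXE (at KM) in 200 mM KPO4, preincubated 10 min with compound; NADPH regeneration started a 60 min RT reaction. Luciferin detected by luminescence, normalized to 57 uM ketoconazole as full inhibition.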

Assay [2] has the same target. Put plainly: qHTS Assay for Activators of Cytochrome P450 3A4 (AID 885). Further: nearly all actives have a fitted effect of over 65% in size. In short, it runs like this:
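Human CYP3A4 (20 nM) with Luciferin-PPXE at 25 uM (its KM) in 200 mM KPO4; 10 min compound preincubation, then NADPH regeneration and 60 min reaction at RT. Luciferin read by luminescence; normalized to 57 uM ketoconazole full inhibition.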

Chain of Cytochrome P450 3A4 (Homo sapiens) (P08684 whole entry, looked up): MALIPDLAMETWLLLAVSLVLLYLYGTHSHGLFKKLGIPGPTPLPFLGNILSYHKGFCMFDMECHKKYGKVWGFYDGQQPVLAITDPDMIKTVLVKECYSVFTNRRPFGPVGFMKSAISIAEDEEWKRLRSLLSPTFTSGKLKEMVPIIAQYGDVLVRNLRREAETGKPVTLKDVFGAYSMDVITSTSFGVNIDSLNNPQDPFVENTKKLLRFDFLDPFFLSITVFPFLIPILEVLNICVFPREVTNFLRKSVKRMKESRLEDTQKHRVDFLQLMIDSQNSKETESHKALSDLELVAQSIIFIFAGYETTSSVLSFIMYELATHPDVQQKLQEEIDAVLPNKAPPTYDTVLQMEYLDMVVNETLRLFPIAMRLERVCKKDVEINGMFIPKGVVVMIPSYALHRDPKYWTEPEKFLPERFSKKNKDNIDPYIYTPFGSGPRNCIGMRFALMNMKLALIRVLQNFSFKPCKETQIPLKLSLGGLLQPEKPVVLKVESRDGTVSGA

For the molecule `CCC1=C2CC[C@H]3C(=O)N(c4ccccc4)C(=O)[C@H]3[C@H]2[C@@]2(C)C(=NCC(=O)OC)OC(=O)N2C1=O`, the Potency in assay [1] was 15.8 µM (active). For the same molecule, in assay [2], the Potency result was “inactive”.
`S=C=Nc1cccc(NC(=S)NCCCCNC(=S)Nc2cccc(N=C=S)c2)c1`: the Potency in assay [1] is 3.16 µM (active). Besides, the Potency result in assay [2] was “inactive”.
Turning to `O=c1oc2ccccc2c2oc3cc(O)c(O)cc3c12`, the Potency in assay [1] was 20 µM (active). Moreover, the Potency entry in assay [2] is “inactive”.
As to `CCC1=C2CC[C@H]3C(=O)N(CC)C(=O)[C@H]3[C@H]2[C@@]2(C)C(=NCCc3c[nH]c4ccccc34)OC(=O)N2C1=O`, the Potency in assay [1] is 3.98 µM (active). Also, the Potency entry in assay [2] is “inactive”.
For `NC(N)=NCCC[C@H](NC(=O)CC1(CC(=O)N2CCN(C3c4ccccc4NC(=O)c4ccccc43)CC2)CCCC1)C(=O)NCCn1c(=O)n(-c2ccccc2)n(-c2ccccc2)c1=O` (stereo partly drawn), the Potency in assay [1] is 12.6 µM (active). Moreover, the Potency result in assay [2] is “inactive”.
With `Cn1c(=O)c(C(=O)COC(=O)c2cc(-c3ccco3)nc3ccccc23)c(N)n(Cc2ccccc2)c1=O`, the Potency in assay [1] was 12.6 µM (active). Moreover, in assay [2], the Potency entry was “inactive”.
In the case of `C=CC[C@@H]1C=C[C@@H](O/N=C(/C)CCC(=O)OC[C@@H]2O[C@H](C#Cc3ccccc3)C=C[C@@H]2Oc2ccc(C)cc2)[C@@H](CO)O1`, the Potency in assay [1] is 5.01 µM (active). Moreover, the activity change, positive = activation in assay [2] was -97.7% [at 11.4 µM].
As for `COc1cccc([C@@H]2Oc3ccc(OC)cc3C(=O)[C@H]2O)c1`, the Potency in assay [1] was 3.98 µM (active). In addition, the activity change, positive = activation in assay [2] is -83.3% [at 11.4 µM].
With `CCC1=C(OC(=O)N(CC)CC)N2C(=O)OC(=NCC3CC3)[C@]2(C)[C@H]2C1=CC[C@H]1C(=O)N(CC(=O)OC)C(=O)[C@H]12`, the Potency in assay [1] was 7.94 µM (active). Further, in assay [2], the Potency result was “inactive”.
`CC(C)=CCC/C(C)=C/CO/N=C1/C[C@@H](O)[C@@H](O)[C@@H]2[C@@H]3C(=O)N(Cc4ccc5c(c4)OCO5)C(=O)[C@H]3CC[C@@H]12`: the Potency in assay [1] was 1.58 µM (active). Besides, the activity change, positive = activation in assay [2] is -86.9% [at 11.4 µM].
`CCCNC(=O)OC[C@@H]1O[C@H](CCO/N=C(\C)CCN2CCCc3nc(C)c(C)cc32)C=C[C@@H]1Oc1ccc(OC)cc1`: the Potency in assay [1] is 3.98 µM (active). Also, the activity change, positive = activation in assay [2] was -70.1% [at 11.4 µM].
Turning to `C=CC[C@@H]1C=C[C@H](O/N=C(\C)CCN2CCc3nc(-c4ccccc4)c(-c4ccccc4)cc3C2)[C@H](CO)O1`, the Potency in assay [1] is 3.98 µM (active). Moreover, the activity change, positive = activation in assay [2] was -81.8% [at 11.4 µM].
Consider `CCC1=C2CC[C@H]3C(=O)N(CC)C(=O)[C@H]3[C@H]2[C@@]2(C)C(=O)N(CC(=O)OC)C(=O)N2C1=O`, for which the Potency in assay [1] is 7.94 µM (active). Besides, in assay [2], the Potency result was “inactive”.
`CO[C@H]1COC(=O)C/C=C\[C@H](C)[C@@H](OC)COC(=O)[C@H](Cc2ccccc2)NC(=O)C/C=C\[C@@H]1C`: in assay [1], the Potency was 3.16 µM (active). For the same molecule, the activity change, positive = activation in assay [2] is -62.1% [at 11.4 µM].
As to `CCC1=C2CC[C@H]3C(=O)N(c4ccccc4)C(=O)[C@H]3[C@H]2[C@@]2(Cc3ccccc3)C(=NCCOC)OC(=O)N2C1=O`, the Potency in assay [1] is 7.94 µM (active). Moreover, the Potency result in assay [2] is “inactive”.
`COC(=O)[C@@H]1C[C@@]2(O)[C@@H](O)[C@@H](O)[C@@H](O)C[C@H]2N1Cc1cc(OC)cc(OC)c1`: the Potency in assay [1] is 3.16 µM (active). For the same molecule, the Potency result in assay [2] was “inactive”.
For `CCC1=C2CC[C@H]3C(=O)N(CC(=O)OC)C(=O)[C@H]3[C@H]2[C@@]2(Cc3ccccc3)C(=NCCOC)OC(=O)N2C1=O`, in that order: 12.6 µM (active) and “inactive”.
Consider `O=C1[C@H]2[C@H]3[C@H](O)[C@H](O)C/C(=N/OC[C@@H](O)COCc4ccco4)[C@H]3CC[C@@H]2C(=O)N1Cc1ccc2c(c1)OCO2`, for which the Potency in assay [1] is 3.16 µM (active). In assay [2], the activity change, positive = activation is -88.1% [at 11.4 µM].
With `CCC1=C2CC[C@H]3C(=O)N(c4ccccc4)C(=O)[C@H]3[C@H]2[C@@]2(Cc3ccccc3)C(=O)N(CC(=O)OC)C(=O)N2C1=O`, the Potency in assay [1] was 3.98 µM (active). The Potency entry in assay [2] is “inactive”.
Take `N#Cc1ccc(C23CC4(C2)[C@H](CN(Cc2cccnc2)[C@@H]4c2ccccc2)C3c2ccc(C(F)(F)F)cc2)cc1` (stereo partly drawn): the Potency in assay [1] was 6.31 µM (active). In addition, the Potency entry in assay [2] was “inactive”.
Consider `Cc1c(C(=O)NC2CCCCC2)sc2nc3ccc(N)cc3n12`, for which the Potency in assay [1] was 1.58 µM (active). Further, the Potency result in assay [2] is “inactive”.
The like results for `COC(=O)c1ccc(C23CC4(C2)[C@H](CN(Cc2cccnc2)[C@@H]4c2ccccc2)C3c2ccccc2)cc1` (stereo partly drawn) were, in that order, 3.98 µM (active) and “inactive”.
Regarding `CCC1=C(OC(=O)N(CC)CC)N2C(=O)OC(=NCC3CC3)[C@]2(Cc2ccccc2)[C@H]2C1=CC[C@H]1C(=O)NC(=O)[C@H]12`, in assay [1], the Potency was 2 µM (active). Moreover, in assay [2], the Potency result is “inactive”.
On to `COCCN=C1OC(=O)N2C(=O)C3=C4C(C[C@H]5C(=O)N(CC(=O)OC)C(=O)[C@H]5[C@H]4[C@@]12Cc1ccccc1)[C@H]1C(=O)N(CC(=O)OC)C(=O)[C@H]1[C@H]3C` (stereo partly drawn), for which the Potency in assay [1] was 15.8 µM (active). For the same molecule, in assay [2], the Potency entry is “inactive”.
